The results in this text go back to PubChem BioAssay.

Test [1] has as its target Nuclear receptor coactivator 3 (Homo sapiens) (UniProt Q9Y6Q9). Description: NCOA3 GAL4-fusion reporter inhibition – cell-based, luminescence, quadruplicate, confirmation (AID 588792;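 active = mean inhibition over 43.08%, the solvent-only control mean plus 3 SD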;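 also: 0% = DMSO treated cells and 100% = gossypol at 36 µM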). To be noted: HEK293 GAL4-SRC3 luciferase reporter, at 3.6 µM, hits give high values. (In a reporter assay the amount or activity of a reporter protein is the signal.)
Test [2] concerns transactivating tegument protein VP16 (Human herpesvirus 1), Gal4-VP16 luciferase reporter. The test can be described thus: repression of VP16-driven luciferase reporter – cell-based, luminescence, high throughput, counter-screen for SRC3 inhibitor project (AID 588794; in the data active = inhibition above about 30%). To be noted: mammalian cells, at 3.6 µM, hits give high values.
In test [3] the target is Nuclear receptor coactivator 1 (Homo sapiens) (UniProt Q15788). Description: NCOA1 GAL4-fusion reporter inhibition – cell-based, luminescence, quadruplicate, confirmation (AID 588820).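 Also: 0% = DMSO wells and 100% = gossypol 36 µM treated wells.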 To be noted: HEK293 GAL4-SRC1 luciferase reporter, at 3.6 µM, hits give high values.
Chain of Nuclear receptor coactivator 1 (Homo sapiens) (Q15788 whole entry, looked up, the tested form may be a part): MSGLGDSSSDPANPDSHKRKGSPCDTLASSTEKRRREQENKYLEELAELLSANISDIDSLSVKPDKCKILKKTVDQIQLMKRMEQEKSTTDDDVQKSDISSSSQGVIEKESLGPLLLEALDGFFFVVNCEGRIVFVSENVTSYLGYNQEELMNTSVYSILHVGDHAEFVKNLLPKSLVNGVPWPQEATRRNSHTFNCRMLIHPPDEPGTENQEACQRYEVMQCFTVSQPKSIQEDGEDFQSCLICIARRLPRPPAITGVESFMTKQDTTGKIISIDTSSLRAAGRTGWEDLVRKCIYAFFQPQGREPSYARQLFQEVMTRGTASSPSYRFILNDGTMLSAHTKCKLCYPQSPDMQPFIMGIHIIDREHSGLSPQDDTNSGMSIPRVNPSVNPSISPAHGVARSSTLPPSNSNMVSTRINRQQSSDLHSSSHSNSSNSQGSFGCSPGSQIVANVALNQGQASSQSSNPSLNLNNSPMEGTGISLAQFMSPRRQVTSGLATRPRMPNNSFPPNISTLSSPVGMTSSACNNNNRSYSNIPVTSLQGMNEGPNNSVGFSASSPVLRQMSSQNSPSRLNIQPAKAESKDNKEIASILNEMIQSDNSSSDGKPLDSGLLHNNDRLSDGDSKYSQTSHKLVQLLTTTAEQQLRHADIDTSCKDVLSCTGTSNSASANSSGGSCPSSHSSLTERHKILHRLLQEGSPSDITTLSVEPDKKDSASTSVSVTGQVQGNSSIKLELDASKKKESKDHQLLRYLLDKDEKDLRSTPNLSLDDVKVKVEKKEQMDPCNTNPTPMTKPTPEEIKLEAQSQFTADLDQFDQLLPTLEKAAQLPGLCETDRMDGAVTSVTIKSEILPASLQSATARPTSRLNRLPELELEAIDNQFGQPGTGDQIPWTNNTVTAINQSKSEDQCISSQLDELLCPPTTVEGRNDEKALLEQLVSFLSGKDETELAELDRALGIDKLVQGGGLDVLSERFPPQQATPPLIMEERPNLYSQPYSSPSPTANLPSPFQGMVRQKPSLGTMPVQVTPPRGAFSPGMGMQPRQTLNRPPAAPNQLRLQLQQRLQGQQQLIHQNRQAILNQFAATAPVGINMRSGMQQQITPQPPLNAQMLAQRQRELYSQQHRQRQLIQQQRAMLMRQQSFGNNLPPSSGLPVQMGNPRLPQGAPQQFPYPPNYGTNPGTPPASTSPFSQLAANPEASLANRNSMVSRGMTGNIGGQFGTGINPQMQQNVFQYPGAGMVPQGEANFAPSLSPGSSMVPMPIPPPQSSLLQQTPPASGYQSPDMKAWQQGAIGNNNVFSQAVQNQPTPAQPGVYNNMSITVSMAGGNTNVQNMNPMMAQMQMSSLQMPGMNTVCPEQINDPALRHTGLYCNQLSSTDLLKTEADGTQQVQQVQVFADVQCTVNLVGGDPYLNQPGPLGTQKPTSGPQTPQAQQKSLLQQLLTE
A short description of test [4]: repression of VP16-driven luciferase reporter – cell-based, luminescence, high throughput, counter-screen for SRC1 inhibitor project (AID 588824; in the data active = inhibition above about 25%). The conditions noted are these: cell-based VP16 transactivation luciferase luminescence; at 3.6 µM; hits give high values.

Structures are written as SMILES. Unmarked numbers belong to inactive results. The source made the active and inactive calls.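 The calls were made as follows, unless noted: active = mean inhibition above 46.68%, the untreated control wells mean plus 3 SD; inactive = the rest.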

Chain of Nuclear receptor coactivator 3 (Homo sapiens) (Q9Y6Q9 whole entry, looked up, the tested form may be a part): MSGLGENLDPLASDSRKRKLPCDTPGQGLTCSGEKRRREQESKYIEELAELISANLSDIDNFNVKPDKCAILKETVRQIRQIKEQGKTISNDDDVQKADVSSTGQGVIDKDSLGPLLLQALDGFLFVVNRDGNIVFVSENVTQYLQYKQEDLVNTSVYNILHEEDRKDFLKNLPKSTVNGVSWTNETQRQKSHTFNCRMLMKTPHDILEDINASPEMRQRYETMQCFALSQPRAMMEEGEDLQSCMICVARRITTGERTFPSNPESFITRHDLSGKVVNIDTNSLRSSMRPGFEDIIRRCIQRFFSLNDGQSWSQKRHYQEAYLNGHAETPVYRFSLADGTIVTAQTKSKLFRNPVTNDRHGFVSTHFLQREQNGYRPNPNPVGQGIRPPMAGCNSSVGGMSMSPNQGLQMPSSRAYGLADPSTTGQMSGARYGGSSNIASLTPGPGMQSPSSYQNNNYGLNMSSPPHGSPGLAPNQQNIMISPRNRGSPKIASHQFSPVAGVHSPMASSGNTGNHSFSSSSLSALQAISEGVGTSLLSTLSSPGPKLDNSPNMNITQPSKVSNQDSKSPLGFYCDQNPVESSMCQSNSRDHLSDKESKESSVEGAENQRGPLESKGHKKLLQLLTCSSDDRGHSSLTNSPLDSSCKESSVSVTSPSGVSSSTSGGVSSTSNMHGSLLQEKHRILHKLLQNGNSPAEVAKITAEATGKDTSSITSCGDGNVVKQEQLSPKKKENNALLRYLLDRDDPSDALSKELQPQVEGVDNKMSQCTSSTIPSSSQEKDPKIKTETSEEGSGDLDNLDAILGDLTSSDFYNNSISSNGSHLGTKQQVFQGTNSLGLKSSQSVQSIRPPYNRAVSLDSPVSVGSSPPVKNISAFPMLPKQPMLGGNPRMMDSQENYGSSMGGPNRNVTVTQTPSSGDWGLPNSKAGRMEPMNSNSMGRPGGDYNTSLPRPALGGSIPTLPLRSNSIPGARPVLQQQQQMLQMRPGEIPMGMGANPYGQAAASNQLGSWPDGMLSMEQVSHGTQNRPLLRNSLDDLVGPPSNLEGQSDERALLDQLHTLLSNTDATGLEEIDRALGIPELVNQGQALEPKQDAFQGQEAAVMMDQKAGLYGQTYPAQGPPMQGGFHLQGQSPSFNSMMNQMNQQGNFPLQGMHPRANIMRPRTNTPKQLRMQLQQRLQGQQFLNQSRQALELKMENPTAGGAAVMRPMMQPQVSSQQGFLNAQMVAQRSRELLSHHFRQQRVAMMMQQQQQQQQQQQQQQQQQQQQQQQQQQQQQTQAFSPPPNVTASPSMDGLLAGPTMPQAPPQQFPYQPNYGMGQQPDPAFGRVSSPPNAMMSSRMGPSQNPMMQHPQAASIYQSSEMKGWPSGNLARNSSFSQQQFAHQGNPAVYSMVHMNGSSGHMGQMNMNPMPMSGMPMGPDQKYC

As to `N=c1c2c(-c3ccccc3)c(-c3ccccc3)n(Cc3ccccc3)c2ncn1CCCn1ccnc1`, the inhibition was 26.8% in test [1], 62.5% (active) in test [2], 57.4% (active) in test [3] and 62.8% (active) in test [4].

For the molecule `Cc1ccc(-c2cc3c(N=O)c4ccccc4c-3n[nH]2)cc1`, the inhibition in test [1] was 66.2% (active); in test [2], 59.7% (active); in test [3], 30.2%; in test [4] it was 53% (active).

`CN(Cc1c(C(=O)N/N=C/c2cccc(F)c2)nnn1-c1nonc1N)C1CCCCC1`: the inhibition in test [1] is -12.4%; in test [2], 3.59%; in test [3] it was 6.95%; in test [4], -3.15%.

As to `CCN(CC)c1ncnc2ccc(Br)cc12`, the inhibition in test [1] is 48.3% (active); in test [2], 31.9% (active); in test [3] it was 45.9%; in test [4], 36% (active).

With `CCC(=O)Oc1c(C(=O)CC)cc2c(C)cc(=O)oc2c1C`, the inhibition was 15.1% in test [1], 17.6% in test [2], 25.6% in test [3] and 15.6% in test [4].

For the molecule `COc1ccc(Nc2nc(N3CCCC3)nc3ccccc23)c(OC)c1`, the inhibition in test [1] is 16.8%; in test [2], 37.1% (active); in test [3] it was 5.96%; in test [4] it was 33.2% (active).

Consider `C=CC[n+]1ccc(/C=C2\C=Cc3cc(C)ccc3N2CC)c2ccccc21`, for which the inhibition is 79.4% (active) in test [1], 86% (active) in test [2], 63.8% (active) in test [3] and 86.7% (active) in test [4].

On to `O=[N+]([O-])c1cccc2c1ccc1ncccc12`, for which the inhibition is 33% in test [1], 11.7% in test [2], 36% in test [3] and 15.9% in test [4].

`O=C(Nc1ccc([N+](=O)[O-])cc1)Nc1ccc(OC(F)F)c(Cl)c1`: the inhibition was 22.9% in test [1], 32.5% (active) in test [2], 10.3% in test [3] and 39.7% (active) in test [4].

`CC(=O)NC(c1ccccc1)c1cc(Cl)c2cccnc2c1O` (centres undefined): the inhibition in test [1] was 29.2%; in test [2] it was 30.1% (active); in test [3] it was 36%; in test [4], 27% (active).

Consider `COc1ccc(-n2c(C)c(C(C)=O)c3cc(OC(C)=O)ccc32)cc1`, for which the inhibition in test [1] was 77.5% (active); in test [2] it was 55% (active); in test [3], 65.2% (active); in test [4], 60.4% (active).

As for `Cc1ccc(C(=O)O/N=C(\N)c2ccccc2)c(Cl)c1`, the inhibition in test [1] is -11.9%; in test [2], -35.4%; in test [3], -120%; in test [4] it was -64.6%.

On to `CCOc1ccc(-n2c(C)c(C(C)=O)c3cc(OC(C)=O)ccc32)cc1`, for which the inhibition is 67.3% (active) in test [1], 44.5% (active) in test [2], 65.8% (active) in test [3] and 47.6% (active) in test [4].

In the case of `CC(C)(C)c1ccc(/C=C2\SC(=O)N(CCNC(=O)c3cccc(S(=O)(=O)N4CCOCC4)c3)C2=O)cc1`, the inhibition in test [1] is -11.1%; in test [2], -19.8%; in test [3], -58.1%; in test [4], -59.9%.

Consider `CCOc1cc(Br)cc(/C=N/NC(=O)c2cccnc2)c1O`, for which the inhibition in test [1] is 33%; in test [2] it was 44.3% (active); in test [3], 27.3%; in test [4] it was 36.9% (active).

For the molecule `Cc1ccc(S(=O)(=O)N2C[C@@H]3CCCC[C@@H]3[C@@H](C)[C@H]2c2cn(Cc3ccccc3)c3ncccc23)cc1`, the inhibition in test [1] is 22.3%; in test [2], 47.6% (active); in test [3], 25.8%; in test [4], 42.2% (active).

Take `Cn1c(/C=C/c2ccc(Cl)cc2Cl)c([N+](=O)[O-])c(=O)n(C)c1=O`: the inhibition in test [1] is 62.2% (active); in test [2], 51.5% (active); in test [3], 47.2% (active); in test [4] it was 56.3% (active).

As to `CC(=O)N1CCN(c2ccc(Oc3ncnc4sccc34)cc2)CC1`, the inhibition in test [1] was 25.7%; in test [2] it was 16.9%; in test [3], 27.3%; in test [4], 16.9%.

With `O=C(Nc1nc(-c2ccc3ccccc3c2)cs1)C1CCN(S(=O)(=O)c2cccs2)CC1`, the inhibition is 8.55% in test [1], 32.2% (active) in test [2], -6.77% in test [3] and 33.2% (active) in test [4].

`COC1CC(C)C(OC)c2cc(O)cc(c2O)NC(=O)C(C)=CC=CC(C)C(OC(N)=O)C(C)=CC(C)C1OC` (centres undefined): the inhibition was 72.5% (active) in test [1], 80.2% (active) in test [2], -2.07% in test [3] and 77% (active) in test [4].

With `COc1ccc(C(=O)N/N=C/c2cc(Br)ccc2O)cc1OC`, the inhibition is 26.2% in test [1], 37.5% (active) in test [2], 22% in test [3] and 42.5% (active) in test [4].

For the molecule `O=C(NC(=S)/C(=C1\CCCCCN1)[N+](=O)[O-])c1ccccc1`, the inhibition in test [1] is 32.1%; in test [2], 9.73%; in test [3], -25.3%; in test [4] it was -33%.

In the case of `Cc1ccc(NC(=O)c2cc3ccccc3oc2=O)cc1S(=O)(=O)N(C)C`, the inhibition in test [1] was 82.9% (active); in test [2], 78.5% (active); in test [3], 67% (active); in test [4] it was 63.7% (active).

With `O=C(N/N=C/c1ccc(O)cc1O)/C(=C/c1ccccc1)CCO`, the inhibition was 22.1% in test [1], 20.7% in test [2], 31.7% in test [3] and 24% in test [4].

Turning to `Cc1ccc(S(=O)(=O)N(C)Cc2ccc(C(=O)N/N=C/c3ccc(OC(F)F)cc3OC(F)F)cc2)cc1`, the inhibition is 10.9% in test [1], 18.8% in test [2], -28.9% in test [3] and 20% in test [4].

With `Cn1c2c(c(=O)n(C)c1=O)C(C(F)(F)F)(C(F)(F)F)N=C(C1CCCCC1)N2`, the inhibition in test [1] is 11.5%; in test [2], 20.6%; in test [3], 10.2%; in test [4] it was 12.8%.

The inhibition is the drop in the measured response relative to a control, in per cent.
